Source: PubChem
An excerpt weighted towards active compounds, which were near 21% of everything screened.
Pf growth 48h: P. falciparum growth inhibition at 48 hours (one generation); P. falciparum luciferase growth in erythrocytes, 48 h; 310,000 compounds, 5.9% hits; Potency, µM (titrated, usually from 28.7 µM), usual class: inhibitors
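Luciferase-expressing parasites in RBCs, 2% Hct / 0.1% parasitemia final; RPMI 1640 + 0.5% Albumax; 37 C, 5% CO2, one generation; luminescence read-out, lower signal = inhibition.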
Sm TGR inh: inhibitors of Schistosoma mansoni thioredoxin glutathione reductase; Q962Y6; purified TGR, DTNB reduction, TNB absorbance 405 nm; Potency, µM (titrated, usually from 114 µM), usual class: inhibitors; 360,000 compounds, 3% hits; AID 485364; further: nearly all actives have a fitted effect of over 60% in size
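Kinetic colorimetric format: TGR-catalysed, NADPH-driven DTNB reduction monitored via TNB absorbance. Enzyme dispensed at 20 nM; compound exposure 15 min at room temperature before reaction start.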
Pf growth 96h: inhibits malaria parasite growth, 96 h | P. falciparum luciferase reporter growth, 96 h | Potency, µM (titrated, usually from 28.7 µM), most hits filed as inhibitors | 320,000 compounds, 6.9% hits | AID 504834
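Readout is luminescence from an integrated firefly luciferase in P. falciparum. Red cells, 2% hematocrit and 0.05% parasitemia final, were cultured with compound through two parasite generations (96 hours) at 37 C, 5% CO2.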
CHX counter: counter-screen for Shiga toxin inhibitors: cycloheximide protein synthesis inhibition; cell reporter, cycloheximide protein synthesis inhibition counterscreen; max response, %; 300,000 compounds, 12% hits; in the data active means max response mostly above about 13%, no sharp cut-off; inactive means mostly below about 14%; further: read at 38.3 µM for the half of the compounds with a filed dose
Shiga inhibitor: Shiga toxin inhibition | Vero cells, Shiga toxin protein synthesis inhibition reporter | inhibition, % at 38.7 µM | 290,000 compounds, 9.2% hits; in the data active means inhibition mostly above about 28%, no sharp cut-off; inactive means mostly below about 43%
NS1 inh: blocks influenza NS1 protein function | Potency, µM (top dose mostly 46.1 µM) | 270,000 compounds, 0.4% hits | AID 2326; calls by dose curve; further: actives are rising curves; nearly all actives have a fitted effect of over 50% in size
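OD600 was taken as the measure of yeast growth restored by compound in an NS1-expressing S. cerevisiae strain. Cells had been washed out of glucose medium and diluted 1:100 into galactose -URA medium, pH 6.0.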
Numbers stand for hits; i = inactive; ? = inconclusive; nt = no result shown; [ ] = another dose, or the depositor's remark. Unless noted, the call rests on the fitted dose curve; in most records, active means well fitted curve in the direction sought with a large enough effect; inconclusive means small, poorly fitted or top-dose-only effect, or another doubt; inactive means no such curve, though single readings can be large; an effect the other way counts as inactive or inconclusive.

SMILES	Pf growth 48h	Sm TGR inh	Pf growth 96h	CHX counter	Shiga inhibitor	NS1 inh
O=c1cc(/C=C/c2cccs2)[nH]c2ccccc12	9.3µM	i	nt	i	i	i
O=C(CSc1nc2nn(-c3ccccc3)c(=O)c-2c2n1CCCCC2)NCCCc1ccccc1	9.3µM	i	?	i	i	nt
CCOC(=O)N/N=C\c1ccc([N+](=O)[O-])s1	?	i	?	i	i	nt
O=C(Nc1c(C(=O)N2CCOCC2)oc2ccccc12)c1cccc([N+](=O)[O-])c1	i	i	13µM	i	i	i
O=C(c1ccccc1)c1ccc(N2CCCC2)cc1	i	i	?	23.5	53.1	i
CC1=NN(C(C#N)c2ccccc2C)C(c2ccccc2)C1 (centres undefined)	i	i	i	i	i	i
Cc1nn(Cc2ccc([N+](=O)[O-])cc2)c(=O)n1-c1c(F)cccc1F	i	i	i	i	i	i
CCC(=O)N1CCc2cc(S(=O)(=O)CCC(=O)N3CCN(c4cc(C)ccc4C)CC3)ccc21	nt	i	nt	nt	nt	nt
COc1ccc(Br)cc1S(=O)(=O)N1CCCC1	i	i	?	30.0	53.6	i
O=C(NC1CCCCC1)N1CCN(S(=O)(=O)c2ccc(F)cc2)CC1	i	i	?	i	i	i
CN[C@@H]1C[C@@H](c2ccc(Cl)c(Cl)c2)c2ccccc21	15.1µM	i	13.5µM	i	i	i
CCc1nnc(NC(=O)c2cc(S(=O)(=O)N3CCOCC3)ccc2N2CCCCC2)s1	i	i	i	i	i	i
COc1ccc(OC)c(NC(=O)COc2ccc3c(c2)CCC3)c1	13µM	i	?	nt	nt	nt
COc1ccc(C(=O)c2ccc(CC(=O)O)s2)cc1	6.6µM	i	?	i	i	nt
CCOC(=O)C1CCCN(c2ncnc3c2nnn3C)C1 (centres undefined)	nt	i	nt	nt	nt	nt
CN(C)c1ccc(/C=N/O)cc1	i	i	i	i	i	i
C/C(=N\Nc1ccc(C(=O)O)cc1)c1nc2ccccc2n1C	i	i	?	i	i	i
CCn1c(SCc2cccc(C(F)(F)F)c2)nnc1-c1ccco1	?	28.2µM	?	i	i	i
O=C(Nc1ccc(N2CCC(c3ccccc3)C2)c(C(=O)O)c1)c1ccc(Cl)cc1 (centres undefined)	nt	i	nt	nt	nt	nt
O=C(Nc1ccccc1C(=O)O)c1cccc(S(=O)(=O)Nc2ccc(Br)cc2)c1	i	i	i	i	i	i
COCCN(C(=O)c1ccco1)c1nc(-c2ccccc2)cs1	i	63µM	?	i	nt	i
Oc1ccc(N=Cc2cc(Br)c(N3CCOCC3)o2)cc1	i	17.8µM	i	i	i	i
O=C(Cn1nc2c(cc1=O)CCCC2)NCc1ccccc1Cl	nt	i	nt	nt	nt	nt
CN1CCN(C(=O)CCN2C(=O)/C(=C\c3ccc(Cl)cc3)SC2=S)CC1	i	i	8.3µM	i	i	i
Cc1ccn2cc(-c3cccc(NC(=O)c4cccs4)c3)nc2c1	i	i	?	22.2	i	nt
SMILES	Pf growth 48h	Sm TGR inh	Pf growth 96h	CHX counter	Shiga inhibitor	NS1 inh
O=C(NNC(=S)Nc1ccc(Br)cc1)c1ccccc1Br	i	i	9.3µM	i	i	i
Cc1cc2nc(-c3ccc4c(c3)CCC4)ccn2n1	i	i	i	20	46	i
O=C(CC1C(=O)NCCN1Cc1ccccc1C(F)(F)F)NC1CCC1 (centres undefined)	?	40µM	i	i	i	i
COc1ccc(CCNC(=O)c2ccccc2SC)cc1	i	i	i	i	i	i
O=C(C1=C(O)C(=O)N(CCN2CCOCC2)C1c1ccc(F)cc1)c1cc2ccccc2o1 (centres undefined)	i	28µM	?	i	i	i
O=C(NCCC(=O)N(CCc1ccccc1)Cc1ccccc1)c1ccccc1Cl	?	i	?	nt	nt	nt
O=C(Nc1ccc(F)cc1)N(CCCN1CCOCC1)Cc1cc2cc3c(cc2[nH]c1=O)OCO3	13.1µM	i	i	i	i	i
CC(=O)c1ccc(N2CCN(c3ncnc4onc(C)c34)CC2)cc1	nt	i	nt	nt	nt	nt
COc1ccc(S(=O)(=O)NCC(c2ccco2)S(=O)(=O)c2cccs2)cc1F (centres undefined)	nt	0.1µM	nt	nt	nt	nt
CCOc1ccc(Oc2c(/C=N/NC(=O)C3CC3)c(C)nn2-c2ccccc2)cc1	3.29µM	i	?	i	i	i
CCOc1ccccc1CNC(=O)C1CCN(c2nn3cc(-c4ccc(F)cc4)nc3s2)CC1	nt	i	nt	nt	nt	nt
CC(C)CC(=O)Nc1nnc(-c2ccco2)s1	i	i	nt	29	i	i
CCN(CC)c1ccc(/C=C(\C#N)c2ccccn2)cc1	i	i	i	35	i	i
CCOC(=O)c1ccc(NC(=O)c2ccc3c(c2)OCO3)cc1	i	i	nt	19	i	i
Fc1ccc(CSc2ccc(-c3ccco3)nn2)cc1	i	45µM	i	19	33	i
CC(=O)c1cccc(NC(=S)NC(=O)c2ccc(C)cc2)c1	i	nt	i	40	88	i
CC(=O)NCc1ccc(C(=O)CSc2nnc(-c3ccncc3)n2Cc2ccccc2)o1	i	35µM	i	i	i	i
Cc1cc(/C=N/NC(=O)c2cc3ccccc3o2)c(C)n1C	?	i	i	i	i	i
COc1c2c(nc3occc13)C(CC=C(C)C)(OC)C(O)CC2 (centres undefined)	i	i	i	i	i	i
Cc1ccc2nc(SCC(=O)N3CCN(C(=O)c4ccco4)CC3)[nH]c2c1	i	i	i	i	i	i
Cc1ccc(N[C@H](c2ccccc2)c2ccc3cccnc3c2O)cc1	nt	nt	nt	nt	nt	i
Cc1cc2[nH]c(=O)c(=O)[nH]c2cc1S(=O)(=O)N1CCC(C)CC1	i	i	i	i	i	i
Cc1ccc2c(=O)cc(C(=O)Nc3nnc(CC(C)C)s3)oc2c1C	nt	i	nt	nt	nt	nt
CCOC(=O)c1c(C)[nH]c(C(=O)OCC(=O)c2ccccc2)c1C	i	i	i	nt	nt	nt
COc1cccc(C(=O)NCCC(=O)NCc2cc(=O)n(C)c(=O)n2C)c1	i	i	i	i	i	i
SMILES	Pf growth 48h	Sm TGR inh	Pf growth 96h	CHX counter	Shiga inhibitor	NS1 inh
O=C(COC(=O)CNC(=O)C1CCCCC1)Nc1ccc2c(c1)OCCO2	?	i	i	26.3	i	nt
CCOC(=O)c1sc2ncn(CC(=O)Nc3ccc(OC)c(Cl)c3)c(=O)c2c1C	nt	i	nt	nt	nt	nt
CCn1c(SCC(=O)c2c[nH]c3ccccc23)nc2cc(S(=O)(=O)N3CCOCC3)ccc21	9.3µM	i	2.3µM	i	i	i
COc1ccc(OC)c(NC(=O)c2cc(S(=O)(=O)NCc3ccco3)ccc2F)c1	i	i	1.2µM	47	58	i
Cc1cccc2nc(Cn3c(=O)n(-c4ccc(Cl)cc4)c(=O)c4c5c(sc43)CCC5)cc(=O)n12	nt	i	nt	nt	nt	nt
COc1ccccc1/C=C/C(=O)NC(=S)NC(C)C	i	?	?	16.9	57.0	i
N#CCC(=O)Nc1ccc(C(=O)OCC(=O)C23CC4CC(CC(C4)C2)C3)cc1	13.1µM	i	?	nt	nt	nt
C/C(=N\NC(=O)c1cc(-c2ccccn2)nc2ccccc12)c1cccc([N+](=O)[O-])c1	?	i	10.4µM	i	i	nt
CN(c1ccc(OCC(=O)OCC(=O)Nc2ccc(F)cc2)cc1)S(=O)(=O)c1ccc(Cl)cc1	i	i	?	i	i	i
